ALOX12 inhib – 12-hLO (ALOX12) enzyme inhibition | purified 12-hLO, xylenol orange hydroperoxide absorbance | Potency, µM (series often up to 57.1 µM), actives largely listed as inhibitors | actives 0.12% (n = 150,000) | P18054 | AID 1452; also: nearly all actives have a fitted effect of over 55% in size
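150 nM 12hLO, 25 mM Hepes pH 7.0 + 0.01% Triton X-100; cpd preinc 15 min RT; 40 uM arachidonic acid, 30 min RT; Fe-XO 30 min; A573/A405 ratio as read-out.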
PNC assembly inh – inhibitors of perinucleolar compartment assembly | activity change (PNC), negative = inhibition, % at 10 µM | PC3M PTB-GFP, PNC prevalence imaging, 16 h; hits give low values | actives 3.1% (n = 140,000);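 active = readout at or below -70, meaning at least 70% loss of cells showing the perinucleolar compartment, a nuclear body marking cancer cells; inconclusive = readout between -30 and a set limit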
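PC3M cells stably expressing PTB-GFP, 750–1000 cells/well, treated 16 h at 37 °C with compound (23 nl of library stock), in duplicate. After paraformaldehyde fixation and Hoechst stain, imaged at 20x; PNC prevalence scored by image analysis.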
ALDH1A1 block – ALDH1A1 (human) enzyme inhibition; Purified ALDH1A1, NADH fluorescence, propionaldehyde substrate; Potency, µM (top dose mostly 75.3 µM), hits mostly inhibitors; P00352; actives 7.3% (n = 220,000); active = well fitted inhibition curve with a large enough effect, not every such curve was filed as active; inconclusive = small, poorly fitted or top-dose-only effect, or another doubt; inactive = no such curve, though single readings can be large or run the other way
HPGD block – HPGD (human) dehydrogenase inhibition; purified HPGD, NADH fluorescence kinetic, PGE2 substrate; Potency, µM, most hits filed as inhibitors; actives 4.3% (n = 150,000); active = well fitted inhibition curve with a large enough effect, not every such curve was filed as active; inconclusive = small, poorly fitted or top-dose-only effect, or another doubt; inactive = no such curve, though single readings can be large or run the other way
Target sequence (P15428 whole entry, looked up): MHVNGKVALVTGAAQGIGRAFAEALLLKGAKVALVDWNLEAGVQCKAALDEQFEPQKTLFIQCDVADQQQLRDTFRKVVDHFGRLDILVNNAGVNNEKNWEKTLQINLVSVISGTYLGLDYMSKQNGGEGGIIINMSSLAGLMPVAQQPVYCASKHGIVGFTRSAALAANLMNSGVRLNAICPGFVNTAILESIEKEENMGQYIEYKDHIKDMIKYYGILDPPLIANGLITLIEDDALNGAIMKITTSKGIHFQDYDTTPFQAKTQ
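NADH formation kinetics: reaction with 30 uM PGE2 and 1 mM NAD+ (final), 20 nM enzyme, Tris-HCl pH 8 with Tween 20, after 15 min compound preincubation at room temperature. Fluorescence change, last versus first of five reads.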
IMPase cell inh – IMPase inhibition in cells; CHO-M1 cells, IP1 accumulation, HTRF TR-FRET ratio; P97697; inhibition (IP1 accumulation), % at 46.1 µM; 120,000 tested, under 10 active; active = well fitted curve in the direction sought with a large enough effect in the signal ratio, not every such curve was filed as active; inconclusive = small, poorly fitted or top-dose-only effect, or a change in a side signal; inactive = no such curve, though single readings can be large or run the other way; the % refers to the signal ratio;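 also: cells stimulated with carbachol in lithium chloride buffer; higher means more IMPase inhibition seen as more IP1 and lower FRET ratio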
Target sequence (P97697 whole entry, looked up): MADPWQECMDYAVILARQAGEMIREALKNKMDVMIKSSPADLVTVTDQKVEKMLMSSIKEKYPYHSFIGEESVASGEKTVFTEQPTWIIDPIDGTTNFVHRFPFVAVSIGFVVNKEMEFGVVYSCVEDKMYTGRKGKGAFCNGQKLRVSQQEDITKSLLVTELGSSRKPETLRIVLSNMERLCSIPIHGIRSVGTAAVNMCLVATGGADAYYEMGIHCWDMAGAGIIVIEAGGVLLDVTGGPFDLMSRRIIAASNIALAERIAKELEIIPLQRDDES
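Carbachol-driven Gq signalling in CHO-M1 cells (2000/well) generates IP1. Compounds that block IMPase raise IP1 and so reduce the FRET signal from Eu-anti-IP1 and d2-IP1 after a 10 min room-temperature lysis.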
IMPase Li cell – IMPase inhibition in cells with lithium potentiation. CHO-M1 cells, IP1 TR-FRET (IP-One), carbachol + lithium. Potency, µM (doses to about 59.4 µM), usual class: inhibitors. actives 0.35% (n = 210,000). AID 1457;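 also: IP1 builds up when IMPase is blocked and the TR-FRET signal falls; nearly all actives have a fitted effect of over 50% in size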
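Lithium-sensitised IP1 accumulation assay; M1-expressing CHO cells treated 30 min at 37C with compound. Competitive antibody detection by time-resolved FRET followed a 10 min room-temperature lysis step.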
Hits are given with their value; [ ] = another dose, or the depositor's remark. Compounds with a hit are over-represented: about 11% of the library has one in this group of screens. Unless noted, calls follow the shape of the dose curve; as a rule, active = well fitted curve in the direction sought with a large enough effect; inconclusive = small, poorly fitted or top-dose-only effect, or another doubt; inactive = no such curve, though single readings can be large; an effect the other way counts as inactive or inconclusive.

CNc1nc(-c2c[nH]c3ccccc23)cs1 was read as ALOX12 inhib inactive, PNC assembly inh inactive, ALDH1A1 block 7.1µM, HPGD block inactive, IMPase cell inh inactive and IMPase Li cell inactive.
CCOC(=O)/C(=N/Nc1ccccc1)Sc1nnc(CCc2ccccc2)n1-c1ccccc1 was read as ALOX12 inhib inactive, PNC assembly inh -134.0, ALDH1A1 block inactive, HPGD block inactive and IMPase Li cell inactive.
Screening O=S(=O)(NCc1ccco1)c1ccc(S(=O)(=O)N2CCCC2)cc1 returned ALDH1A1 block 8.9µM and IMPase Li cell inactive.
COc1ccc(/C=C/C(=O)c2cc(F)ccc2OC(=O)c2ccccc2C)cc1OC was read as ALOX12 inhib inactive, PNC assembly inh -88.0, ALDH1A1 block inactive, HPGD block inactive and IMPase Li cell inactive.
For COc1ccc(CCNC(=O)CSc2nnnn2C)cc1OC the results were ALDH1A1 block inactive and IMPase Li cell inactive.
COc1cc([N+](=O)[O-])cc(/C=N/NC(=O)CC#N)c1O was read as ALDH1A1 block 14µM and IMPase Li cell inactive.
For CN(C)CCCOC1C(C(O)CO)OC2OC(C)(C)O[C@@H]21 (some centres not stated) the results were ALOX12 inhib inactive, ALDH1A1 block inactive, HPGD block inactive and IMPase Li cell inactive.
Screening CC(C)(C)c1ccc(C(=O)N2CCC(C(=O)NCCC3=CCCCC3)CC2)cc1 returned ALOX12 inhib inactive, PNC assembly inh inactive, ALDH1A1 block 10µM, HPGD block inactive, IMPase cell inh inactive and IMPase Li cell inactive.
Cc1ccc(C(=O)N2NC(c3ccc(F)cc3)C3C(=O)N(c4ccc(C)cc4)C(=O)C32)cc1 (configuration not stated) was read as ALOX12 inhib inactive, PNC assembly inh inactive, ALDH1A1 block inactive, HPGD block inactive and IMPase Li cell inactive.
Screening O=C(c1ccc(Cl)cc1)C1CCCN(Cc2ccc(Oc3ncccn3)cc2)C1 (configuration not stated) returned ALDH1A1 block 28µM and IMPase Li cell inactive.
For COc1ccc(CN2CCNC(=O)C2CC(=O)NCCC2=CCCCC2)cc1OC (configuration not stated) the results were ALDH1A1 block inconclusive and IMPase Li cell inactive.
Screening CCOc1ccc(C(=O)c2cc([N+](=O)[O-])ccc2N2CCOCC2)cc1 returned ALOX12 inhib inactive, PNC assembly inh inconclusive, ALDH1A1 block inactive, HPGD block inactive and IMPase Li cell inactive.
O=C(Nc1ccc(C(=O)N2CCOCC2)cc1)c1cccs1 was read as ALOX12 inhib inactive, PNC assembly inh inactive, ALDH1A1 block inactive, HPGD block 14µM, IMPase cell inh inactive and IMPase Li cell inactive.
Cc1ccc2nc(SCC(=O)Nc3cc([N+](=O)[O-])ccc3F)[nH]c2c1 was read as ALOX12 inhib inactive, PNC assembly inh inconclusive, ALDH1A1 block inconclusive, HPGD block inactive, IMPase cell inh inactive and IMPase Li cell inactive.
`CCNc1ncc2nc(-c3cc(F)cc(F)c3)c(=O)n(CCOC)c2n1` gave ALDH1A1 block inconclusive and IMPase Li cell inactive.
Screening Fc1cccc(CN2CCN(c3ncccn3)CC2)c1 returned ALOX12 inhib inactive, PNC assembly inh inactive, ALDH1A1 block 12.6µM, HPGD block inactive, IMPase cell inh inactive and IMPase Li cell inactive.
CCCN1C(=O)c2cc(C(=O)O)ccc2C1O (configuration not stated) was read as ALOX12 inhib inactive, PNC assembly inh inconclusive, ALDH1A1 block inactive, HPGD block inactive, IMPase cell inh inactive and IMPase Li cell inactive.
For COCCn1c(=O)c(-c2ccc(OC)cc2)nc2cnc(Nc3ccccc3)nc21 the results were ALOX12 inhib inactive, ALDH1A1 block inactive, HPGD block inactive and IMPase Li cell inactive.
O=C1OC(c2ccccc2)=C/C1=C/c1cccs1 was read as ALOX12 inhib inactive, PNC assembly inh inactive, ALDH1A1 block inactive, HPGD block inactive and IMPase Li cell inactive.
O=C(COC(=O)Cc1c(Cl)cccc1Cl)NCCC1=CCCCC1 was read as ALOX12 inhib inactive, PNC assembly inh inactive, ALDH1A1 block inactive, HPGD block 13µM, IMPase cell inh inactive and IMPase Li cell inactive.
For COc1cccc(-c2cc(C(=O)Nc3nc4ccccc4s3)c3ccccc3n2)c1 the results were ALOX12 inhib inconclusive, PNC assembly inh -115, ALDH1A1 block inconclusive, HPGD block inconclusive, IMPase cell inh inactive and IMPase Li cell inactive.
Screening CS(=O)(=O)Nc1cccc(-c2ccc3ncnc(NCc4cccnc4)c3c2)c1 returned ALOX12 inhib inactive, ALDH1A1 block inactive, HPGD block 25.1µM and IMPase Li cell inactive.
Cn1c(=O)n(C)c2cc(NS(=O)(=O)c3ccc(C(C)(C)C)cc3)ccc21 was read as ALDH1A1 block 0.562µM and IMPase Li cell inactive.
Screening O=C(OCc1cc(=O)n2c(n1)sc1ccccc12)c1ccc(O)cc1 returned ALOX12 inhib inactive, PNC assembly inh inactive, ALDH1A1 block inactive, HPGD block 14µM and IMPase Li cell inactive.
For CCS(=O)(=O)c1nnnn1-c1ccccc1S(C)(=O)=O the results were ALOX12 inhib inactive, PNC assembly inh -117, ALDH1A1 block inconclusive, HPGD block inactive, IMPase cell inh inactive and IMPase Li cell inactive.
Screening CS(=O)(=O)N1CCN(c2ccccc2NC(=O)Cc2ccccc2)CC1 returned ALOX12 inhib inactive, PNC assembly inh inactive, ALDH1A1 block inactive, HPGD block inactive, IMPase cell inh inactive and IMPase Li cell inactive.
`COc1ccc(-c2nc3c(c4c2C[C@H](c2ccccc2)OC4)CN(C(=O)Cc2cccs2)CC3)c(C)c1` gave ALOX12 inhib inactive[11.4 µM], ALDH1A1 block 3.98µM, HPGD block inactive and IMPase Li cell inactive.
Screening O=C(COC(=O)c1cc[n+]([O-])cc1)Nc1ccc2c(c1)OCCO2 returned ALOX12 inhib inactive, PNC assembly inh inactive, ALDH1A1 block 14µM, HPGD block inactive, IMPase cell inh inactive and IMPase Li cell inactive.
`Cc1ccc(C(=O)C2=C(O)C(=O)N(c3ncccn3)C2c2cccc(Cl)c2)o1` (configuration not stated) gave ALOX12 inhib inactive, PNC assembly inh inactive, ALDH1A1 block 12.6µM, HPGD block inactive, IMPase cell inh inconclusive and IMPase Li cell inconclusive.

Compound activity deposited in PubChem by National Center for Advancing Translational Sciences (NCATS).
